# Test results: PubChem BioAssay (EPA / NIEHS)
# Records with an inconclusive call do not appear. The source made the active and inactive calls. How the source made its calls: active means hit-call score of the fitted dose curve at least 0.9, where 1 is the maximum; inconclusive means response in the unintended direction; inactive means score below 0.9.
# Read-out: Broad substrate specificity ATP-binding cassette transporter ABCG2 (Homo sapiens) (UniProt Q9UNQ0)
# Experiment: CLD_ABCG2_24hr: CellzDirect (CLD) Gene Expression Assay for ABC Transporter (ABCG2) at 24 hours (AID 2283685)
# Protocol: CLD_24hr is a cell-based, multiplexed-readout assay that uses hepatocyte, a human liver primary cell, with measurements taken at 24 hours after chemical dosing in a 96-well plate.CLD_ABCG2_24hr is one of 16 assay component(s) measured or calculated from the CLD_24hr assay. It is designed to make measurements of mRNA induction, a form of inducible reporter, as detected with chemiluminescence signals by Quantitative Nuclease Protection Assay (qNPA) technology.Data from the assay component CLD_ABCG2_24hr was analyzed at the endpoint, CLD_ABCG2_24hr, in the positive analysis fitting direction relative to DMSO as the negative control and baseline of activity. Using a type of inducible reporter, gain-of-signal activity can be used to understand changes in the reporter gene as they relate to the gene ABCG2. Furthermore, this assay endpoint can be referred to as a primary readout. To generalize the intended target to other relatable targets, this assay endpoint is annotated to the transporter intended target family, where subfamily is ABC transporter.
# Human hepatocyte cultures were treated daily for two consecutive days with fresh dosing solutions containing appropriate concentrations of the 320 ToxCast chemicals (chemical identities were blinded to CellzDirect and other ToxCast collaborators), vehicle control (0.2% DMSO), and positive control inducers as summarized in Table 1. Due to the large number of treatment groups and chemicals examined, the ToxCast chemicals were divided into two groups (spanning two independent cultures of hepatocytes from separate donor preparations (Hu778: ToxCast plates 1 and 2; Hu776: ToxCast plates 3 and 4). Each preparation of human hepatocyte cultures was treated with respective vehicle control, medium only control, set of six positive controls/reference chemicals for the five hepatic receptor pathways, and a subset of eight of the ToxCast chemicals (indoxacarb, pyrithiobac-sodium, norflurazon, cyhalofop-butyl, methomyl, thiram, acetochlor, and propiconazole). These replicate data, coupled with internal replicates designed within the blinded ToxCast chemical library, provided additional data to evaluate interindividual differences between hepatocyte preparations and their potential impact on chemical profiles.Cell morphology and integrity were evaluated using phase-contrast microscopy as an indicator of hepatocyte cell health (Tyson & Green, 1987). Cultures for each treatment group (i.e., media, vehicle [0.2% DMSO], positive control inducers [multiple concentrations], and the ToxCast chemicals [multiple concentrations]) were observed and cell morphology was assessed relative to vehicle control cultures at each harvest time point (0, 6, 24, or 48 h). […] Images were evaluated at the conclusion of the study to assess changes in cell integrity and account for the effects of chemical exposure on uncharacteristic changes in concentration-dependent gene expression profiles. The results from these determinations of apparent cytotoxicity were annotated (yes/no) alongside the corresponding qNPA data for reference.At the conclusion of each treatment period, hepatocyte cultures (96-well) were washed with 1 volume of HBSS, lysed by addition of 25 ul ArrayPlate lysis buffer (HTG, Tucson, AZ), and 70 ul/well of Denaturation Oil, denatured by incubation at 95C for 10 min, and frozen at approximately -70C until analysis by nuclease protection assay (qNPA) (Roberts et al., 2007). For qNPA analysis, cell lysates were thawed at 50C for approximately 30 min, qNPA probes were added, and samples were incubated at 95C for 10 min to begin the detection process by denaturing the target RNA, dissociating the duplexes and secondary structure hybridization. At the conclusion of the hybridization period, S1 nuclease reagent was added to each sample to digest all nonprotected nucleotides at 50C for 60-90 min. […]
# Sequence of Broad substrate specificity ATP-binding cassette transporter ABCG2 (Homo sapiens) (Q9UNQ0 whole entry, looked up): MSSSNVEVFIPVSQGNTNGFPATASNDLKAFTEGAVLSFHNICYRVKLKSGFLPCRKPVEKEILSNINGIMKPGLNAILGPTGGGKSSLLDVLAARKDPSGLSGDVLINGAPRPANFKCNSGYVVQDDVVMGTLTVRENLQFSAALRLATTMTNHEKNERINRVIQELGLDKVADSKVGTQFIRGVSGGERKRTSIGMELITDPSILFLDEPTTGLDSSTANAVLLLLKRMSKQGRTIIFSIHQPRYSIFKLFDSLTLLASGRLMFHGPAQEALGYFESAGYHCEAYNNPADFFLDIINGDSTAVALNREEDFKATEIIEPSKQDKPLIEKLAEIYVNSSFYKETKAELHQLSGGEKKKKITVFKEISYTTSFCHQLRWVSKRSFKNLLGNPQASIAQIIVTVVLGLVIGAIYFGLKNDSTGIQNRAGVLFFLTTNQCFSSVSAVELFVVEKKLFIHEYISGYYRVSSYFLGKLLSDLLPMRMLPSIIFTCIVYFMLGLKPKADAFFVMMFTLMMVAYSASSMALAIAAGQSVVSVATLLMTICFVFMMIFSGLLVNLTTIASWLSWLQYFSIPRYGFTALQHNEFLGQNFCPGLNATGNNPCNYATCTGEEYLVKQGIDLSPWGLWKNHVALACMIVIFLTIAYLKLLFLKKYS
row,SMILES,outcome
1,CCOC(=O)COc1cc(-n2ncc(C(F)(F)F)c(C)c2=O)c(F)cc1Cl,inactive
2,CCCCOC(=O)C(C)Oc1ccc(Oc2ccc(C(F)(F)F)cn2)cc1 (stereo not given),inactive
3,CCCN(CCC)C(=O)SCC,inactive
4,S=C([S-])NCCNC(=S)[S-].[Mn+2],inactive
5,OB(O)O,inactive
6,CSC(=O)c1cccc2nnsc12,inactive
7,Cc1nn(C)c(Oc2ccccc2)c1C=NOCc1ccc(C(=O)OC(C)(C)C)cc1,inactive
8,CCCN(CCC)c1c([N+](=O)[O-])cc(C(F)(F)F)c(N)c1[N+](=O)[O-],inactive
9,CCCOC(=O)NCCCN(C)C,inactive
10,CCCCOC(=O)[C@@H](C)Oc1ccc(Oc2ccc(C(F)(F)F)cn2)cc1,inactive
11,CCCCCCC(C)OC(=O)COc1nc(F)c(Cl)c(N)c1Cl (stereo not given),inactive
12,CC(C)(c1ccc(O)cc1)c1ccc(O)cc1,inactive
13,C=CCOC(Cn1ccnc1)c1ccc(Cl)cc1Cl (stereo not given),inactive
14,CC(C)(C)[C@@H](O)[C@@H](Cc1ccc(Cl)cc1)n1cncn1,inactive
15,CCC(C)OC(=O)N1CCCCC1CCO (stereo not given),inactive
16,COc1c(Cl)ccc(Cl)c1C(=O)O,inactive
17,CCOC(=O)NCCOc1ccc(Oc2ccccc2)cc1,inactive
18,CCSC(=O)N(CC(C)C)CC(C)C,inactive
19,CCOC(=O)C(C)Oc1ccc(Oc2nc3ccc(Cl)cc3o2)cc1 (stereo not given),inactive
20,CCOC(=O)[C@H](C)Oc1ccc(Oc2nc3ccc(Cl)cc3o2)cc1,inactive
21,O=C(Nc1ccc([N+](=O)[O-])cc1Cl)c1cc(Cl)ccc1O,inactive
22,CCC(O)=C1C(=O)CC(C(=O)O)CC1=O (stereo not given),inactive
23,COC(=O)CSc1cc(N=c2sc(=O)n3n2CCCC3)c(F)cc1Cl,inactive
24,COCCO,inactive
25,COC(=O)c1ccc(I)cc1S(=O)(=O)NC(=O)Nc1nc(C)nc(OC)n1,inactive
26,CCCOC(=O)c1ccc(C(=O)OCCC)nc1,inactive
27,S=C(S)NCCNC(=S)S.[Mn+2].[S-]C([S-])=NCCN=C([S-])[S-].[Zn+2],inactive
28,C#CCOC(=O)[C@@H](C)Oc1ccc(Oc2ncc(Cl)cc2F)cc1,inactive
29,N#CSCSc1nc2ccccc2s1,inactive
30,O=C(O)C1(C(=O)Nc2ccc(Cl)cc2Cl)CC1,inactive
